72 compounds from PubChem BioAssay AID1117361 (Southern Research Institute, 2015) can be followed below.

The structures appear in SMILES notation. Screen size: about 3,600 compounds; about 900 (25%) were called active. No rule for the calls is given here. Not all results are given here. Entries with a potency or affinity are not part of this list.

In this test the target is Protein Tat (Human immunodeficiency virus type 1 group M subtype B (isolate HXB2)) (UniProt P04608). Description: HIV-1 Tat–TAR interaction blockers – biochemical, fluorescence polarization, FAM-labeled TAR RNA, counter-screen for Vif-APOBEC3G degradation inhibitor project, dose response (AID 1117361). The conditions noted are these: Tat-TAR RNA binding; series mostly up to 100 µM; inhibition: at the top concentration. Background: In fluorescence polarisation assays a small probe gives low polarisation when free and higher when bound to something large.
In the case of `Cc1cc2cc(C=O)c(Cl)nc2cc1C`, the compound was called inactive.

As to `CCOc1cccc(SCc2noc(C(=O)NCC3CCCO3)c2C(=O)O)c1` (configuration not stated), the “inhibition” value was 9.46% (inactive).

As to `Cc1ccccc1OCC(=O)NCC1CCCO1` (configuration not stated), the “inhibition” value is 4.05% (inactive).

`Cc1cc2ncn(C(=O)N3CCOCC3)c2cc1C`: the “inhibition” value is 4.05% (inactive).

Turning to `O=C(CN1C(=O)NC2(CCCC2)C1=O)Nc1nc(-c2ccc(F)cc2)cs1`, the “inhibition” value is 2.05% (inactive).

With `CCOc1ccc(N2C(=O)c3ccccc3C2O)cc1` (configuration not stated), the call was inactive.

Regarding `COc1ccc(CN2C(=O)c3ccccc3C2C(=O)NCc2cccnc2)c(OC)c1` (configuration not stated), the compound was called inactive.

Consider `C/C(=N\NC(=O)c1ccc(NS(=O)(=O)c2cccs2)cc1)c1ccccc1`, for which the “inhibition” value is 1.65% (inactive).

In the case of `Cc1ccc(CN2C(=O)CCC2C(=O)N2CCN(c3ccc(F)cc3)CC2)cc1` (configuration not stated), the “inhibition” value was 2.73% (inactive).

Consider `CC(=O)n1c(Cl)c(NC(=O)CCl)c2ccccc21`, for which the “inhibition” value is 3.38% (inactive).

Regarding `CC(NC(=O)C(NS(=O)(=O)c1cccs1)C(C)C)c1ccc(S(N)(=O)=O)cc1` (configuration not stated), the call was inactive.

For `Cc1cc(C)cc(NCCC#N)c1`, the call was inactive.

On to `CCOC(=O)CC1Sc2ccccc2NC1=O` (configuration not stated), for which the compound was called inactive.

On to `Cc1cc(C)n(Cc2ccc(NC(=O)c3nn(C)cc3[N+](=O)[O-])cc2)n1`, for which the compound was classed as inactive.

For `Cc1ccc2[nH]c(=O)c(CN(Cc3cccnc3)C(=O)c3ccncc3)cc2c1`, the compound was classed as inactive.

`COC(=O)Nc1sc2nc(C)cc(C)c2c1-n1cccc1`: the “inhibition” value is 8.78% (inactive).

Turning to `O=C(COc1ccc([N+](=O)[O-])cc1)NC(C(=O)O)C(O)c1cccc([N+](=O)[O-])c1` (configuration not stated), the “inhibition” value is 12.4% (inactive).

As to `CCn1c(COc2ccc(=O)n(-c3ccccc3)n2)nnc1SCc1ccc(C)cc1`, the call was inactive.

`CCc1ccc(NC(=O)C(C)Oc2nnc(-c3cccs3)c(-c3cccs3)n2)cc1` (configuration not stated): the “inhibition” value is 2.7% (inactive).

As for `Cc1ccccc1SCc1noc(C(=O)NC(C)C)c1C(=O)O`, the “inhibition” value was 6.08% (inactive).

On to `CN(Cc1cccs1)C(=O)Cn1cnc2ccccc2c1=O`, for which the result was inactive.

Consider `COc1ccc([N+](=O)[O-])cc1CSc1nnc(NC(C)=O)s1`, for which the “inhibition” value was 9.9% (inactive).

As to `COCCSc1nnc(NC(=O)Cc2ccccc2OC)s1`, the “inhibition” value was 8.11% (inactive).

As for `Oc1ccc(/C=C/c2cnccn2)cc1`, the compound was called inactive.

Consider `Cc1ccc(C)c(S(=O)(=O)Nc2ccc3scnc3c2)c1`, for which the “inhibition” value was 1.36% (inactive).

For the compound `O=C(Nc1nncs1)c1c(F)c(F)c(F)c(F)c1F`, the “inhibition” value was 19.1% (inactive).

In the case of `O=C(CN(C1CCCCC1)S(=O)(=O)c1ccccc1)N1CCCC1`, the “inhibition” value is 5.41% (inactive).

`Cc1nc2ccccn2c1/C(O)=C1\C(=O)C(=O)N(CCCn2ccnc2)C1c1ccncc1` (configuration not stated): the “inhibition” value was 18.9% (inactive).

Turning to `CCN(CC)CCCN1CC(O)=C(c2nc3ccccc3s2)C1=N`, the “inhibition” value was 5.41% (inactive).

Regarding `Cc1cc(Nc2ccc(C)c(C)c2)n2nc(C)nc2n1`, the “inhibition” value was 2.03% (inactive).

`O=S(=O)(Nc1ccc(N2CCOCC2)cc1)c1ccccc1`: the result was inactive.

Regarding `Cc1cc(C(=O)N2CCOCC2)n(-c2ccccc2)n1`, the “inhibition” value is 4.73% (inactive).

As for `Cc1nn(-c2c(Cl)cc(Cl)cc2Cl)c(=O)c2ccccc12`, the “inhibition” value is 8.35% (inactive).

Consider `CC(Sc1nnnn1-c1ccccc1)C(=O)Nc1ccc(Cl)cn1` (configuration not stated), for which the compound was called inactive.

As to `O=C(CN1C(=O)C2CC=CCC2C1=O)OCCN1C(=O)c2ccccc2C1=O` (configuration not stated), the outcome is “inactive [at 50 µM]”.

On to `Cc1ccc(CCNC(=O)C2CCC(=O)N2C2CCCC2)cc1` (configuration not stated), for which the “inhibition” value was 1.36% (inactive).

`Cc1c(NS(=O)(=O)c2cccc(C(=O)NCc3ccncc3)c2)c(=O)n(-c2ccccc2)n1C`: the “inhibition” value is 0.68% (inactive).

In the case of `O=S(=O)(NCc1ccccc1Cl)c1cnc[nH]1`, the “inhibition” value was 2.73% (inactive).

For the compound `CNC(=S)N(Cc1ccc(OC)cc1)C1CC(=O)N(c2ccc(Cl)cc2)C1=O` (configuration not stated), the “inhibition” value was 10.8% (inactive).

On to `CCCC(=O)NNC(=O)Nc1ccccc1`, for which the “inhibition” value was 10.3% (inactive).

Regarding `COc1ccc2cc(C(=O)Nc3ccc(O)cc3)sc(=O)c2c1OC`, the “inhibition” value was 25.6% (inactive).

As to `CCN1CCN(Cc2ccc(NC(=O)Nc3ccccc3)cc2)CC1`, the call was inactive.

As to `O=C(NCC1CCCO1)c1c(O)c2c([nH]c1=O)CCCC2` (configuration not stated), the result was inactive.

In the case of `CC[n+]1c(/C=C2\C=C(C)CC(C)(C)C2)sc2ccccc21`, the “inhibition” value was 9.02% (inactive).

As for `CCC(C)NC(=O)CSc1ccc(S(=O)(=O)N2CCN(Cc3ccccc3)CC2)cn1` (configuration not stated), the call was inactive.

With `Cc1csc(NC(=O)CCSCCc2ccccn2)n1`, the call was inactive.

On to `CCOc1ccc(NC(=S)/C(=C(\[O-])c2ccc(C)c([N+](=O)[O-])c2)[n+]2ccccc2)cc1`, for which the “inhibition” value is 16.2% (inactive).

Regarding `C=C(C)COc1ccc2c(C)c(C)c(=O)oc2c1OCC(=C)C`, the “inhibition” value was 3.38% (inactive).

On to `COc1ccc(NC(=O)CN(C)S(=O)(=O)c2ccc3c(c2)CCC(=O)N3)c(OC)c1`, for which the “inhibition” value is 3.38% (inactive).

Regarding `Cn1c(SCC(=O)N2CCCC2)nc2ccccc2c1=O`, the compound was called inactive.

Regarding `CCC(Sc1nc2c(c(=O)n1CC)SC(C)C2)C(=O)OC` (configuration not stated), the “inhibition” value was 4.05% (inactive).

Take `CC(=O)NCCn1c(SCC(=O)Nc2ccc(C)cc2)nc2ccccc2c1=O`: the result was inactive.

Consider `Cc1noc(NS(=O)(=O)c2ccc(NC(=O)CSc3nnc(-c4ccccc4)n3C3CCCCC3)cc2)c1C`, for which the compound was called inactive.

Consider `Cc1nc(NCc2ccccc2)c2cc[nH]c2n1`, for which the result was inactive.

On to `Cc1cc(C)n(CC(O)CN2c3ccccc3Sc3ccccc32)n1` (configuration not stated), for which the compound was called inactive.

Take `CC1CCCCN1Cc1ccc(N(C)C)cc1` (configuration not stated): the “inhibition” value was 2.7% (inactive).

For the compound `O=C(Nc1ccccc1)c1ccc2nc(-c3ccco3)c(-c3ccco3)nc2c1`, the compound was called inactive.

With `O=C(Nc1cccc(C(F)(F)F)c1)c1cccnc1NCCc1ccccc1`, the compound was classed as inactive.

For `Cc1ccc(C(=O)Nc2cccnc2)cc1NC(=O)c1ccco1`, the call was inactive.

For the compound `O=C(NN=C1CCCC1)C(=O)Nc1cccc(C(F)(F)F)c1`, the outcome was inactive.

Regarding `COC(=O)C1=C(C)Nc2ncnn2C1c1ccc(OC(=O)c2ccccc2)cc1` (configuration not stated), the “inhibition” value is 7.43% (inactive).

`CC(=O)c1ccccc1NC(=O)COC(=O)CN1C(=O)C2CCCCC2C1=O` (configuration not stated): the “inhibition” value is 3.3% (inactive).

As for `COCCn1c(-c2ccc(OC)cc2)nc2ccccc21`, the compound was classed as inactive.

As to `N#Cc1cn(CCOc2ccccc2F)c2ccccc12`, the outcome was inactive.

Consider `Cc1ccc(C(=O)N2c3ccc(F)cc3CCC2C)o1` (configuration not stated), for which the “inhibition” value was 10.9% (inactive).

Regarding `CC(Cc1c[nH]c2ccccc12)C(=O)NCc1ccco1` (configuration not stated), the “inhibition” value is 5.68% (inactive).

For the compound `COC(=O)COc1ccc(S(=O)(=O)NCc2ccco2)cc1Cl`, the “inhibition” value was 0.68% (inactive).

For the compound `CN(C)CCNc1oc(COc2ccc(Cl)cc2)nc1C#N`, the “inhibition” value is 11.6% (inactive).

On to `O=C(NNC(=O)c1cc(OCC(F)(F)F)ccc1OCC(F)(F)F)c1cccc(C(F)(F)F)c1`, for which the call was inactive.

As for `Cc1cc(-n2c(C)cc(C(=O)COC(=O)CN=C3NS(=O)(=O)c4ccccc43)c2C)no1`, the “inhibition” value is 11.5% (inactive).

As to `COC(=O)C1(C(=O)OC)NOC2C(=O)N(c3ccccc3)C(=O)C21` (configuration not stated), the “inhibition” value was 0.68% (inactive).

With `O=C1CCCC2=C1C(c1ccsc1)CC(=O)N2c1ccccc1` (configuration not stated), the “inhibition” value was 7.43% (inactive).

What is called inhibition is the drop in the measured response relative to a control, in per cent.
